Reference: the OligoGym collection

Molecular target: ACSL3
Assay: pooled miR-30 sensor sort-seq; sequence = guide strand
Conditions: shRNA

Sequence | sensor-assay potency score (higher = more potent)
TAATTTTTGAAGACTGATCTGC | 0.522
TAAAGTATCACATCCAGGGTAT | 0.0296
TTTTCTTGTCTTGACTCGGAGA | -0.78
TTTCACAGCAAACTAATGGTGC | -0.648
TTATCTAAAGTATCACATCCAG | -0.397
TTTGATTTCACAGCAAACTAAT | -0.867
TACTAGTGGAAGATTCTTCAAA | -0.312
TACAGAGCCACCTTTGTCCATT | -0.892

Molecular target: ACSM2A
Assay: as above
Conditions: shRNA

Sequence | sensor-assay potency score (higher = more potent)
TCATGGGACAGGAACTGCGAGG | -1.14
TTGTCTCGAAGCTTGGCTCGTT | 0.119
ATGATCTGTACATCATAACAGG | -1.32

Molecular target: ACSM2B
Assay: as above
Conditions: shRNA

Sequence | sensor-assay potency score (higher = more potent)
TCCTGCTGTAGCAACATCCGGT | -0.567
TTTCATTGTCTTGGAAACCATG | -1.14
ATAACCTGTACATCATAACAGG | -1.03
TTAATGTAGAGAGTGCGGCTGG | 0.202
TTTCTCAGACACCAGTAGCTTA | -0.818
TATCTTTCTTGGGTACTTGTAT | -0.285
TTGGTTCGTTGAATTTTCCCTG | 0.266
TGACTTCACATGCTGCTGCAGC | -0.423
TAAACTGGAAATACCCATCTTC | 0.528
TTGTCTCGAAGTTTGGTTCGTT | 0.313
TTGATTTTCATTGTCTTGGAAA | -0.899
TTGGGTACTTGTATGGGGCTGT | 0.442
TTAATGATATCATCTGCCCGTC | -0.544
TTGGCTGCTGTCTTGTCGGGAT | -0.364
TAACCTGTACATCATAACAGGA | -0.501

Molecular target: ACSM5
Assay: as above
Conditions: shRNA

Sequence | sensor-assay potency score (higher = more potent)
TCCACTTGATCTCTGCTCCTGT | -0.0695
TTGATCTCTGCTCCTGTGCCAT | -0.903
TTGAAGAAACAGAAGGGCCGAG | -0.0546
TACTCCTTTGGATCTTTCCAGA | -1.3
ATAACTTTGGCATCAACTCGGG | -0.475
TAACTTTGGCATCAACTCGGGG | -0.74
TTGAAGAATTGATCACATCGTC | 0.691
TACAGCTCCACACCAGTCTGGT | -0.482
TTGATCACATCGTCGTTTCTTC | 0.51
TGACTTCGCAATTTACTCCTTT | -0.271
AGAATTGATCACATCGTCGTTT | -0.999
TTTGACATCTTTAGGGTCGAAG | -1.09
